# RMI FANCM FP = inhibitors of human RMI core complex binding to FANCM MM2; 70,000 compounds, 0.58% hits; FP signal (polarization) at 33 µM; AID 1159607; Fluorescence polarization, RMI core complex with F-MM2 peptide; stronger effect = lower value; in the data active = FP signal below about 40
# * = called active by the depositor. Only a selection was taken, and hits are over-represented in it overall.
SMILES,RMI FANCM FP
CCOc1ccccc1CN1C(=O)C(NC(C)=O)c2cc(C)cc(C)c21 (stereo not given),63
N#CCCSc1ccccc1NC(=O)c1ccc(Cl)s1,59
O=C(c1ccc(S(=O)(=O)N2CCOCC2)cc1)N1CCN(CCN2C(=O)c3cccc4cccc(c34)C2=O)CC1,55
CCOc1ccccc1N=c1oc2c3c4c(cc2cc1C(=O)Nc1ccccc1OC)CCCN4CCC3,33*
CCOc1ccc(-c2ccc(=O)n(CCNC(=O)c3cccnc3Cl)n2)cc1,56
O=c1ccc2cc(N=Cc3cc(Cl)cc(Cl)c3O)ccc2o1,30*
Cc1sc2sc(-c3ccccc3)c(N)[n+]2c1C,72
Cn1c(=O)c2c(O)c(C=Nc3cccc([N+](=O)[O-])c3)c(=O)n(C)c2n(C)c1=O,28*
Nc1sc2c(c1-c1nc(-c3ccc(Br)cc3)cs1)CCCC2,67
O=S(=O)(c1cccc(N=Nc2ccc(O)c3ccccc23)c1)N1CCOCC1,65
Cc1nc(C)c(-c2ccc(SCC(=O)N3CCCc4ccccc43)nn2)s1,59
COc1ccc(-c2cc(-c3ccccc3)nc(SCC(=O)NCC3CCCO3)c2C#N)cc1 (stereo not given),94
CCC(C(=O)NCCNC(=O)c1ccc(NC(=O)C(C)C)cc1)c1ccccc1 (stereo not given),68
N#Cc1c(N)sc2c1CCC(c1ccccc1)C2 (stereo not given),68
COC(=O)c1sccc1N/N=C(\C#N)C(=O)c1ccc(Cl)cc1,58
Cc1ccc(NC(=O)Nc2nc(C)c(C(=O)NCc3c(F)cccc3F)s2)cc1,57
Cc1ccc(NC(=O)Cn2c(C)cc(C)c(-c3nc(-c4ccccc4)no3)c2=O)c(Br)c1,145
Nc1nc2c(Br)cccc2s1,60
CCC(CC)C(=O)NCC(c1ccsc1)N1CCN(C)CC1 (stereo not given),66
O=C(N=Nc1c(O)[nH]c2ccc([N+](=O)[O-])cc12)c1ccncc1,62
N#Cc1c(N)sc(=S)c2c1CCCC2,7*
CC(C)(C)OC(=O)NCCN=Cc1cccc([N+](=O)[O-])c1,54
CSc1ccccc1NC(=O)c1oc2ccc(C)cc2c1C,67
Clc1cc2c(c3ncccc13)OCN(Cc1cccnc1)C2,59
COc1ccc(NC(=O)C(C)NC(=O)C23CC4CC(CC(C4)C2)C3)cc1 (stereo not given),66
SMILES,RMI FANCM FP
CC(C)c1cc(=O)[nH]c(-n2nc(-c3cccs3)cc2NC(=O)c2cccs2)n1,75
O=[N+]([O-])c1cccc(/C=N\Nc2nc(-c3ccc(Cl)c(Cl)c3)cs2)c1,58
CCNc1nc(SCC(=O)NC(=O)NCc2ccccc2)nc2sc3c(c12)CCN(C)C3,5
COC(=O)CSc1nnc(CNC(=O)c2ccc([N+](=O)[O-])cc2)n1-c1ccc(F)cc1,61
COc1ccc(NC2=CC(=O)C=CC2=O)cc1,30*
Cc1noc(C)c1C(=O)O/N=C(\Cc1ccccc1)C(F)(F)F,60
COc1ccc(CCS(=O)(=O)NCC2CCN(Cc3ccccc3)CC2)cc1,77
COc1ccc(SCC(=O)Nc2ccc(F)cc2F)cc1,52
O=c1[nH]c(=S)c2c(n1-c1ccc3c(c1)OCCO3)CCC2,65
O=c1ccc2cc(O)c(O)cc2o1,41
COc1ccc(N2CCN(C(=O)c3cc(OC)c(OC)c(OC)c3)CC2)nn1,63
COC(=O)/C(C#N)=C/c1ccc(SC)s1,32*
CCCCOc1ccc(C(=O)Nc2ccncc2NC(=O)c2ccc(OCCCC)cc2)cc1,70
CC(=O)OCC(=O)[C@@]1(O)CCC2C3CCC4=CC(=O)CC[C@]4(C)C3C(=O)C[C@@]21C (stereo not given in full),64
COc1ccc(S(=O)(=O)C(CNC(=O)c2ccccc2C(F)(F)F)c2cccs2)cc1 (stereo not given),61
Cc1ccc(C(=O)CSc2nnc3c(n2)[nH]c2ccccc23)cc1,2*
O=C1NC(=S)/C(=C/c2ccc(-c3ccccc3[N+](=O)[O-])o2)S1,9*
CCn1nccc1C(=O)Nc1ccc(Cl)cc1,74
O=C(Nc1cccc(N2CCCCC2=O)c1)c1c(F)cccc1Cl,56
CC1(C)CC(=O)C2=C(C1)Nc1[nH]c(=S)[nH]c(=O)c1C2c1ccc2c(c1)OCO2 (stereo not given),52
CCOc1ccc(NC(=O)C(=O)c2c(C)[nH]c3ccccc23)cc1,58
COc1ccc(-c2cc(-c3ccc(OC)cc3)c3c(N)c(C(=O)c4ccc(Cl)cc4)sc3n2)cc1,500
COc1ccc(Cl)cc1NC(=O)Cn1cnc2c(-c3ccccc3)csc2c1=O,71
COc1ccc(/C=C2\SC(=S)N(CCC(=O)Nc3cc(C)on3)C2=O)cc1OC,58
O=c1cc(O)n(Cc2ccco2)c(=S)[nH]1,26*
SMILES,RMI FANCM FP
COc1ccccc1CNC(=O)Nc1c[nH]c2ccccc12,62
CC(=O)c1cccc(NC(=O)Cn2cccc(-c3nc(-c4ccc(Cl)cc4)no3)c2=O)c1,59
CCOC(=O)c1ccc(N=Cc2ccc(OC(=O)c3ccc(F)cc3)c(OC)c2)cc1,60
O=C(O)CN1C(=O)/C(=C/c2cn(-c3ccccc3)nc2-c2cc3ccccc3o2)SC1=S,65
O=C1NC(=Nc2ccc(Cl)cc2)SC1Cc1cccc([N+](=O)[O-])c1 (stereo not given),62
COc1ccc(-c2cc3ccc4c(c3oc2=O)CN(CC2CCCO2)CO4)cc1OC (stereo not given),-5
Cc1ccc(-c2csc(/C(C#N)=C/Nc3ccc(Cl)c(C(F)(F)F)c3)n2)cc1,65
CC1(C)S[C@@H]2[C@H](NC(=O)COc3ccccc3)C(=O)N2[C@H]1C(=O)O,32*
COc1cccc(NC(=O)CSc2[nH]c(=O)ncc2C)c1,56
Cc1c(C)c(C)c(C(=O)C2CCN(C(=O)c3ccc([N+](=O)[O-])o3)CC2)c(C)c1C,54
Nc1ccc(O)c(C(=O)O)c1,55
Cc1ccc(C(C)C)c(OCC(=O)N=Nc2c(O)[nH]c3ccc([N+](=O)[O-])cc23)c1,11*
Cn1c(=O)cc2c3c(c(NS(=O)(=O)c4ccccc4)ccc31)C(=O)c1ccccc1-2,9*
Cc1nn(-c2ccccc2)c(N2CCCCC2)c1/C=N\Nc1nc2ccccc2s1,8*
O=[N+]([O-])c1cc(S(=O)(=O)NCc2ccco2)ccc1N/N=C\c1cccnc1,62
N[C@H](CO)C(=O)O,49
Cc1ccc2nc(C)c(NC(=O)Cc3ccccc3)c(=O)n2c1,73
CCN1C(=O)c2cc(NS(=O)(=O)c3ccc(OC)c(Cl)c3)ccc2Oc2ccccc21,65
CC(/C=C1\SC(=O)N(CC(=O)Nc2ccc(O)cc2)C1=O)=C\c1ccccc1,54
O=c1c2scc(-c3ccccc3)c2ncn1Cc1cccc(Cl)c1,63
CC(C)c1ccc(S(=O)(=O)NCc2ccsc2)cc1,65
Cc1ccc(-c2ccc(/C=C(\C#N)c3nc4ccccc4s3)o2)c([N+](=O)[O-])c1,60
Nc1c(-c2ccccc2)sc2nc(-c3ccccc3)cc[n+]12,11*
CCC(=O)Nc1nc2cc3c(cc2s1)OCCO3,73
O=C(CCCOc1ccc(Cl)cc1Cl)Nc1ccc(S(=O)(=O)N2CCCC2)cc1,66

# High-throughput results: PubChem BioAssay, Small Molecule Screening Facility, UW Madison
